TPT1 inh: inhibitors of Candida albicans tRNA 2'-phosphotransferase TPT1; recombinant caTPT1, FP RNA substrate dephosphorylation; inhibition, % at 5 µM; 300,000 tested, 0.81% active; AID 1962;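 active = inhibition above the mean of all tested compounds plus 3 SD, set per screening campaign, cut at about 24% in these data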;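 also: plate controls were DMSO alone for no effect and ferristatin control at 100 nM for full effect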
IDE act: boosts human insulin-degrading enzyme activity in HEK cells; FAbeta-B cleavage, fluorescence polarization; 0% vehicle, 100% cell-free pure enzyme wells; activation, % at 5.96 µM; 340,000 tested, 0.073% active;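 active = activation above the mean of all tested compounds plus 3 SD, set per screening campaign, cut at about 17% in these data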
HNF4A DNA FP: change in binding of human HNF4 alpha to DNA; P41235; HNF4a-FITC DNA binding, fluorescence polarization, 1 h; activity change, % at 10 µM; 360,000 tested, 0.3% active; in the data active = activity change above about 30%, passing the limit was not always enough
Target sequence (P41235 whole entry, looked up): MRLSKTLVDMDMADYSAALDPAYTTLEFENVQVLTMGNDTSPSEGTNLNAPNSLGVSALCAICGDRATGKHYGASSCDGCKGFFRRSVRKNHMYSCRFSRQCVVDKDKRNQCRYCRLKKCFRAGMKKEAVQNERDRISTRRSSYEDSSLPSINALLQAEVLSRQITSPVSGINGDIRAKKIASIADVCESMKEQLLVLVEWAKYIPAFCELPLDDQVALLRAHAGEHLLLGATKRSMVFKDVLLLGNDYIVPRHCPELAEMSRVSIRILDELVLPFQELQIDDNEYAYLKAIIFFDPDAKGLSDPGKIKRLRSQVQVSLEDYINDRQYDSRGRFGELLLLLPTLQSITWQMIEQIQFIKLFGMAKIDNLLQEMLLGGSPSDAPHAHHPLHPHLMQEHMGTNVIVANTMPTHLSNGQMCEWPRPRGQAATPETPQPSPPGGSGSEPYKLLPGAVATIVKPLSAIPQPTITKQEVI
IDE inh: inhibits human insulin-degrading enzyme in HEK cells; P14735; FAbetaB cleavage, fluorescence polarization; inhibition, % at 5.59 µM; 320,000 tested, 0.41% active; AID 434962;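 active = percent inhibition above the average of all tested compounds plus 3 SD, set per screening campaign, cut at about 16% in these data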;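 also: IDE supplied by intact live HEK cells; FP after avidin binding of uncleaved biotin substrate so inhibition keeps polarization high; 0% = DMSO wells and 100% = 60 µM reference IDE inhibitor Ii1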
CRFBP-R2 agonist: agonists of human CRF-binding protein/CRF-R2 receptor complex; HEK293 CRF-R2/CRF-BP, calcium dye fluorescence (FLIPR); percent of saturating CRF peptide response; activation, % at 13.2 µM; 350,000 tested, 0.46% active;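 active = activation of at least 50%, plus an integration ratio under a set limit after plate pattern correction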;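 also: plate controls were neutral control wells without compound for no effect and CRF at EC100 for full effect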
caTPT1 confirm: TPT1 (C. albicans) inhibition, confirmation; inhibition, % at 5 µM; 2,400 tested, 74% active; shares compounds with TPT1 inh; recombinant caTPT1, fluorescence polarization, RNase T1 coupled;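 active = inhibition above the primary screen limit, the mean inhibition of all tested compounds plus 3 SD, cut at about 25% in these data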
RNase T1 inh: blocks Aspergillus oryzae RNase T1, a TPT1 counter-screen; shares compounds with TPT1 inh; RNase T1 cleavage, fluorescence polarization, 1536-well; inhibition, % at 5 µM; 2,400 tested, 83% active; AID 2153;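 active = inhibition above the solvent-only control well mean plus 3 SD, limit set per screening run, cut at about 23% in these data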;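 also: plate controls were DMSO wells with enzyme for no effect and wells without RNase T1 for full effect; inhibitors block cleavage so intact labeled substrate keeps polarization high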
Target sequence (P00651 whole entry, looked up): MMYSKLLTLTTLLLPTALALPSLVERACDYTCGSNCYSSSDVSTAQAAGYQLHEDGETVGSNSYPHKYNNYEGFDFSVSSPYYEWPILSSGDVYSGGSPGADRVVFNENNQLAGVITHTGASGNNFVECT
Numbers without * were called inactive; / = no result shown. This is a sample that favours compounds with a hit; in the whole collection about 1.4% have one here.

SMILES | TPT1 inh | IDE act | HNF4A DNA FP | IDE inh | CRFBP-R2 agonist | caTPT1 confirm | RNase T1 inh
COc1cccc2c1C(=N)c1c(O)c3c(c(O)c1C2=O)CC(O)(C(C)=O)CC3OC1CC(N)C(O)C(C)O1 (configuration not stated) | / | 5 | 22 | / | -2 | / | /
Cc1sc2nc(CSc3nnc(Cc4cccs4)n3C3CCCCC3)[nH]c(=O)c2c1C | 38* | 5 | 30 | 1 | 16 | 66* | 74*
O=C1CCCC/C1=C\Nc1ccc(S(=O)(=O)Nc2cnc3ccccc3n2)cc1 | 55* | 0 | 10 | -13 | -1 | 33* | 45*
COc1ccc(-c2noc(CNS(=O)(=O)c3ccc(NC(C)=O)cc3)n2)cc1OC | -2 | 4 | 8 | 4 | 0 | / | /
COc1ccc(C(C[N+](=O)[O-])c2c(-c3ccccc3)cc3ccccn23)cc1OC (configuration not stated) | 3 | -3 | 1 | 5 | 5 | / | /
CCCCN1/C(=C/c2cccc[n+]2C)Sc2cc(NC(C)=O)ccc21 | 5 | 1 | 4 | -2 | 0 | / | /
CC(C(=O)N1CCCC1)N(c1ccc(Cl)cc1)S(C)(=O)=O (configuration not stated) | / | / | -1 | / | -4 | / | /
CC(C)(C)OC(=O)N(CCc1ccccc1)Cc1cccc(OCc2cccc(NC(=O)C3CC3)c2)c1 | / | -1 | -4 | / | 1 | / | /
CN1CCc2c(sc3c2C(=O)NC(c2cccs2)N3)C1 (configuration not stated) | 34* | -4 | 1 | 8 | 58* | 23 | 35*
CCCCN1C(=O)/C(=C/C=C2\SCCN2C)SC1=S | / | -88 | 203 | / | 81* | / | /
Oc1c(/C=N/c2ccccn2)sc2ccccc12 | 45* | 2 | 15 | 4 | 5 | 57* | 67*
COC(=O)c1ccccc1NC(=O)Cn1c(CCC(=O)O)ccc1-c1cccs1 | 32* | -4 | -1 | -2 | 1 | 21 | 32*
COc1ccc(CCNC(=O)COC(=O)c2ccco2)cc1OC | 2 | 5 | 3 | -2 | 0 | / | /
Fc1ccccc1N1CCN(C2CCCN(Cc3ccccc3C(F)(F)F)C2)CC1 (configuration not stated) | 1 | 1 | 0 | 2 | 0 | / | /
Cc1ccc(N2C(=O)CS/C2=C(\C(Cl)=C(Cl)Cl)[N+](=O)[O-])cc1 | 93* | -5 | 21 | -6 | 1 | 43* | 51*
CCOC(=O)/C=c1\s/c(=C\c2c(OC)ccc3ccccc23)c(=O)n1CC(=O)NCC1CCCO1 (configuration not stated) | 28* | -1 | 14 | 4 | 1 | 41* | 50*
COc1ccccc1N1N=C(c2ccc([N+](=O)[O-])cc2)CC1c1ccccc1 (configuration not stated) | 52* | 1 | 47* | 9 | 34 | 46* | 57*
O=C(Nc1ccccc1)OCCN1CCOCC1 | / | 3 | 0 | / | 0 | / | /
CN1CCc2c(sc(NC(=O)c3ccc4ccccc4c3)c2C(N)=O)C1 | 34* | -7 | 32 | 5 | / | 25* | 34*
c1ccc(-c2cn3nc(-c4ccccc4)c(-c4ccccc4)nc3n2)cc1 | 34* | 3 | 0 | -4 | 31 | 44* | 51*
N#CC1=C(N)OC2=C(CC/C2=C\c2ccccc2Cl)C1c1ccccc1Cl (configuration not stated) | 67* | -6 | 81 | 3 | 91* | 81* | 89*
CCc1ccccc1NC(=O)/C(C#N)=C/c1ccc(Sc2ccccc2)o1 | 5 | 0 | 3 | 0 | 10 | / | /
C=C1C[C@@H]2C[C@@H]2CN(S(=O)(=O)c2ccc(C)cc2)[C@@H]1COCc1ccccc1 | / | / | -5 | / | / | / | /
COc1cc([N+](=O)[O-])cc(/C=N/NC(=O)c2cc(-c3ccccc3)nc3ccccc23)c1O | 41* | 13 | 17 | 1 | -1 | 29* | 45*
CCCNC(=O)Cn1c(=O)/c(=C/c2ccc(-c3cccc([N+](=O)[O-])c3)o2)s/c1=C\C(=O)C(C)(C)C | / | 4 | -49 | / | 32 | / | /
SMILES | TPT1 inh | IDE act | HNF4A DNA FP | IDE inh | CRFBP-R2 agonist | caTPT1 confirm | RNase T1 inh
Cc1ccc(-c2nnc(SCc3nc4ccccc4[nH]3)n2Cc2ccco2)cc1 | -3 | -9 | -1 | 0 | -3 | / | /
Cc1ccc(NC(=O)/C(C#N)=C/c2cn(CC(=O)NCc3ccco3)c3ccccc23)cc1C | 29* | 3 | 27 | 0 | 7 | 67* | 80*
COc1nc(N)c(S(=O)(=O)c2ccc(C)cc2)cc1C#N | 29* | 0 | 16 | 0 | 0 | 21 | 29*
CN1/C(=C\C=C(/C#N)C(=O)Nc2ccc(Cl)cc2)C(C)(C)c2ccccc21 | 112* | -5 | 66 | 1 | 141* | 36* | 52*
O=C1N/C(=C/c2ccc(N3CCOCC3)o2)C(=O)N1c1cccc(Cl)c1 | 82* | -1 | 127 | 5 | 8 | 168* | 166*
COC(=O)c1sc2nc(CSc3nc4ccc(C)cc4[nH]3)[nH]c(=O)c2c1C | 38* | -1 | 25 | 1 | 0 | 33* | 45*
COc1cccc(-c2cn3nc(C)c(C)nc3n2)c1 | 45* | 3 | 8 | 1 | 1 | 45* | 55*
CC(=NNC(=O)c1ccncc1)c1ccccc1O | / | 2 | -3 | / | 0 | / | /
CCn1c(C)nc2cc(C(=O)N/N=C/c3ccccc3)ccc21 | -6 | 2 | 2 | 5 | 1 | / | /
Cc1ccc(-c2ccnc(=S)[nH]2)cc1 | -1 | -48 | 1 | 11 | -1 | / | /
O=C(CN1C(=O)/C(=C/c2ccco2)SC1=S)Nc1ccc(C(=O)O)c(O)c1 | 28* | -5 | -14 | 3 | 0 | 9 | 18
C=CCn1c(/N=C/c2ccc(OC)cc2)nc2ccccc21 | -2 | 4 | 2 | 5 | 1 | / | /
Cc1cccc(/C=N/c2sc3c(c2C#N)CCN(Cc2ccccc2)C3)c1O | 58* | 1 | 23 | 5 | 9 | 56* | 69*
O=C1Nc2ccc(Br)cc2C12NNc1ccccc1O2 (configuration not stated) | 83* | 7 | 95 | 3 | 13 | 105* | 110*
Cc1onc(-c2c(F)cccc2Cl)c1C(=O)OCC(=O)c1c[nH]c2ccccc12 | 2 | -6 | 3 | 0 | 5 | / | /
O=C1CN(CC(=O)Nc2cccc(Cl)c2Cl)c2ccccc2N1 | 34* | 5 | 35* | -2 | 4 | 16 | 24*
COc1ccc(CNC(=O)CN(c2cccc(OC)c2)S(C)(=O)=O)cc1 | 76* | 0 | 0 | 10 | -1 | 2 | 6

Source: PubChem (several laboratories)
